Results filed as inconclusive are left out. Calls of active or inactive are those of the source. The calls were made as follows, unless noted: active = hit-call score of the fitted dose curve at least 0.9, where 1 is the maximum; inconclusive = response in the unintended direction; inactive = score below 0.9.
Legend:
[1] = biological target: human Peroxisome Proliferator-activated Receptor delta (PPARd), PPARD (gene 5467) (UniProt Q03181); test: ATG_PPARd_TRANS: Attagene TRANS-FACTORIAL HepG2 Assay for human Peroxisome Proliferator-activated Receptor delta (PPARd) (AID 2283002)
Method in brief: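 Fluorescence from capillary electrophoresis of labelled RT-PCR reporter fragments gives the signal; DMSO sets baseline. Cells: HepG2 transiently carrying GAL4-UAS reporter units plus chimeric nuclear receptor-Gal4 proteins, exposed to chemicals for 24 h.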

[2] = read-out: Intercellular Adhesion Molecule 1 (ICAM1), ICAM1 (gene 3383); test: BSK_3C_ICAM1: BioMAP Diversity Plus: 3C Assay for Intercellular Adhesion Molecule 1 (ICAM1) Biomarker Activity (AID 2283003; active = hit-call score of the fitted dose curve at least 0.9, where 1 is the maximum; inactive = score below 0.9); conditions: primary human endothelial cells (HUVEC); actives raise or lower the signal
Method in brief: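 Primary human umbilical vein endothelial cells in the BioMAP 3C system were exposed to chemicals for 24 h, then ICAM-1 was quantified by ELISA. Activity was fitted bidirectionally against the DMSO negative control baseline.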

[3] = BSK_3C_Proliferation: Cell Proliferation Assessment in the BioMAP Diversity Plus: 3C Assay (AID 2283006; active = hit-call score of the fitted dose curve at least 0.9, where 1 is the maximum; inactive = score below 0.9;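 as to AC50: potency may reflect either rise or fall in cell number versus DMSO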); conditions: primary human endothelial cells (HUVEC)
Method in brief: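 Human umbilical vein endothelial cells were grown sub-confluent and exposed to chemical for 48 h, then fixed with 10% TCA and stained with 0.1% sulforhodamine B; absorbance at 560 nm gave relative cell number, fitted bidirectionally against DMSO baseline.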

[4] = biological target: Peroxisome proliferator-activated receptor gamma (Homo sapiens) (UniProt P37231); test: ATG_PPARg_TRANS: Attagene TRANS-FACTORIAL HepG2 Assay for human Peroxisome Proliferator-activated Receptor-gamma (PPARg) (AID 2283007)
Method in brief: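 HepG2 cells are transiently transfected with GAL4-UAS reporter units driven by chimeric NR-Gal4 fusions and dosed for 24 h. Reporter mRNA is quantified by RT-PCR, 6-FAM labelling, HpaI digestion and capillary electrophoresis. Induction is scored against DMSO.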

[5] = biological target: Nuclear receptor subfamily 1 group I member 2 (Homo sapiens) (UniProt O75469); test: ATG_PXR_TRANS: Attagene TRANS-FACTORIAL HepG2 Assay for human Pregnane X Receptor (PXR) (AID 2283008)
Method in brief: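 HepG2 cells transiently transfected with multiple reporter units, here a PXR-GAL4 chimera driving a GAL4-UAS reporter; 24 h compound exposure. Reporter mRNA measured by RT-PCR, FAM labelling and capillary electrophoresis; gain of signal fitted against DMSO baseline.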

[6] = biological target: human Retinoic Acid Receptor beta (RARb), RARB (gene 5915) (UniProt P10826); test: ATG_RARb_TRANS: Attagene TRANS-FACTORIAL HepG2 Assay for human Retinoic Acid Receptor beta (AID 2283004)
Method in brief: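 HepG2 cells were transiently transfected with GAL4-UAS reporter units that report activity of exogenous chimeric NR-Gal4 proteins, then exposed to compound for 24 h. Reporter mRNA was quantified by RT-PCR with capillary electrophoresis fluorescence, as gain of signal over DMSO.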

[7] = biological target: Retinoic acid receptor alpha (Homo sapiens) (UniProt P10276); test: ATG_RARa_TRANS: Attagene TRANS-FACTORIAL HepG2 Assay for human Retinoic Acid Receptor alpha (RARa) (AID 2283005)
Method in brief: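 HepG2 transiently transfected with multiplex GAL4-UAS reporter units including a human RARa–GAL4 chimera; 24 h compound exposure. Reporter mRNA quantified by RT-PCR, 6-FAM labeling and capillary electrophoresis; gain of signal versus DMSO.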

[8] = biological target: human Retinoic Acid Receptor gamma (RARg), RARG (gene 5916) (UniProt P13631); test: ATG_RARg_TRANS: Attagene TRANS-FACTORIAL HepG2 Assay for human Retinoic Acid Receptor gamma (RARg) (AID 2283009)
Method in brief: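 HepG2 cells transiently transfected with multiplexed reporter units expressing chimeric RARg-GAL4 and GAL4-UAS-driven reporters; 24 h compound exposure. Reporter mRNA quantified by RT-PCR with fluorescent labelling and capillary electrophoresis; gain-of-signal fitted relative to DMSO baseline.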

[9] = biological target: human RAR-related Orphan Receptor beta (RORb), RORB (gene 6096) (UniProt Q92753); test: ATG_RORb_TRANS: Attagene TRANS-FACTORIAL HepG2 Assay for human RAR-related Orphan Receptor beta (RORb) (AID 2283010)
Method in brief: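 HepG2 cells were transiently transfected with multiplexed GAL4-UAS reporter units expressing chimeric nuclear receptor–GAL4 proteins, then dosed for 24 h. Reporter mRNA was quantified by RT-PCR with fluorescent labelling and capillary electrophoresis; gain of signal was fitted relative to DMSO.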

[10] = biological target: human RAR-related Orphan Receptor gamma (RORg), RORC (gene 6097) (UniProt P51449); test: ATG_RORg_TRANS: Attagene TRANS-FACTORIAL HepG2 Assay for human RAR-related Orphan Receptor gamma (RORg) (AID 2283011)
Method in brief: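 HepG2 cells transiently transfected with GAL4-UAS reporter units and chimeric RORg-Gal4 construct; after 24 h chemical exposure, reporter mRNA measured by RT-PCR with fluorescent capillary electrophoresis, gain of signal fitted against DMSO.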

Measured: AC50

Sequence of human Retinoic Acid Receptor gamma (RARg), RARG (gene 5916) (P13631 whole entry, looked up, the tested form may be a part): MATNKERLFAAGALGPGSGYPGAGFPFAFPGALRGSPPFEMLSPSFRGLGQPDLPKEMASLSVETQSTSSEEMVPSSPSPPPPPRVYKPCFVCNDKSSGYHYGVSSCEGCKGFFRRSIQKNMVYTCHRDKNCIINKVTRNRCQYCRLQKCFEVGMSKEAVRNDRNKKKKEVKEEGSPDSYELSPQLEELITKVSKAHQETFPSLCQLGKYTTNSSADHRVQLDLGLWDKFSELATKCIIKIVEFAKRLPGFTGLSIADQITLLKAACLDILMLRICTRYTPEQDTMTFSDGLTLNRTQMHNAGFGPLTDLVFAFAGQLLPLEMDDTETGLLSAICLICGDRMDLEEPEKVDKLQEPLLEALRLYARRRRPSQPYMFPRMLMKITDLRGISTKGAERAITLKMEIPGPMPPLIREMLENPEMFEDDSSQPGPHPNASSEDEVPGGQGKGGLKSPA
Sequence of Retinoic acid receptor alpha (Homo sapiens) (P10276 whole entry, looked up, the tested form may be a part): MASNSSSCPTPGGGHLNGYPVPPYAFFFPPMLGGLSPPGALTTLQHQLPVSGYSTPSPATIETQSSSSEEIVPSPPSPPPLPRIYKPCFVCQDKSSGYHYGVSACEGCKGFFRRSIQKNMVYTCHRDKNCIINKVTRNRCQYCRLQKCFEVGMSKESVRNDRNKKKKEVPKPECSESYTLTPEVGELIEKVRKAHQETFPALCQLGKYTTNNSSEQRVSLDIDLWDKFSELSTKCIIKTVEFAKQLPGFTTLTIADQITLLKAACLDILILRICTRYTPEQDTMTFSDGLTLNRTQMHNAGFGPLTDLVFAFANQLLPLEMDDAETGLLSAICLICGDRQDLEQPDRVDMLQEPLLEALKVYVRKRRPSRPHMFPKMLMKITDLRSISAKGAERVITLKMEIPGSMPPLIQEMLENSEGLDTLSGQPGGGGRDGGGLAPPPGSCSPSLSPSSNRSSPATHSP
Sequence of human Peroxisome Proliferator-activated Receptor delta (PPARd), PPARD (gene 5467) (Q03181 whole entry, looked up, the tested form may be a part): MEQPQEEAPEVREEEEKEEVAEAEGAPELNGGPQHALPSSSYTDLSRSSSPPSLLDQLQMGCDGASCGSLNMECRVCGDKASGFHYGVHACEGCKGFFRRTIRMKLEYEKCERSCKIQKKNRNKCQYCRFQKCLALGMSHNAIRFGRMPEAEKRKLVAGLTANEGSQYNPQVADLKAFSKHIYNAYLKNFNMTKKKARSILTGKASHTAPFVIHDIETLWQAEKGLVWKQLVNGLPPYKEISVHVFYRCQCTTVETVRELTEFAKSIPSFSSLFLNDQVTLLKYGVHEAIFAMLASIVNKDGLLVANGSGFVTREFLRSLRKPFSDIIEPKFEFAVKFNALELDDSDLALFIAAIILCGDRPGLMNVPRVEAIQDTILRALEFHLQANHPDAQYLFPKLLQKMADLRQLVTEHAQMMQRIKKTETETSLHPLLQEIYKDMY
Sequence of Peroxisome proliferator-activated receptor gamma (Homo sapiens) (P37231 whole entry, looked up, the tested form may be a part): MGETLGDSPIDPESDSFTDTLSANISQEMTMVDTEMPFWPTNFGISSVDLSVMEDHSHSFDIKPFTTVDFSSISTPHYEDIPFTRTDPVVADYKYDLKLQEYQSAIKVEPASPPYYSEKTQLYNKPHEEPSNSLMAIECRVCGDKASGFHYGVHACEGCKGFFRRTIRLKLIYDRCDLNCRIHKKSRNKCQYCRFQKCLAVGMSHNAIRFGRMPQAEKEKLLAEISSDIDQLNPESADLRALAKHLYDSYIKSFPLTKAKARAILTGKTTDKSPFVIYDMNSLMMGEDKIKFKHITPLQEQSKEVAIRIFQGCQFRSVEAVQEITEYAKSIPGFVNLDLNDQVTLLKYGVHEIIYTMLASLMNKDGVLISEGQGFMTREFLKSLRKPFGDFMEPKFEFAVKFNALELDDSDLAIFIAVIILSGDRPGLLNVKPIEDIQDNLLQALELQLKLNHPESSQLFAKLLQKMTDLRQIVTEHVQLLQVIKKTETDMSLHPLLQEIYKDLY
Sequence of Nuclear receptor subfamily 1 group I member 2 (Homo sapiens) (O75469 whole entry, looked up, the tested form may be a part): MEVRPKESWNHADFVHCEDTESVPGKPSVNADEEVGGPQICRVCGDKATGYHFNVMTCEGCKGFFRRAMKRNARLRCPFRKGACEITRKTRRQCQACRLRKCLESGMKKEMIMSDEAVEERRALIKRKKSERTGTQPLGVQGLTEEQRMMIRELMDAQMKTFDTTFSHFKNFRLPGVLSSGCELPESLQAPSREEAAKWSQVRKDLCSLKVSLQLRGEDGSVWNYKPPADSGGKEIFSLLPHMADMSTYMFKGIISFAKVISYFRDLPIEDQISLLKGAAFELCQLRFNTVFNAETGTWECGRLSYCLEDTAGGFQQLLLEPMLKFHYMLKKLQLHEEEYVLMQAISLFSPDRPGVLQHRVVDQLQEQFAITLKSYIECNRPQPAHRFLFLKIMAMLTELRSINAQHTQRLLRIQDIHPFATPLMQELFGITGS
Sequence of human Retinoic Acid Receptor beta (RARb), RARB (gene 5915) (P10826 whole entry, looked up, the tested form may be a part): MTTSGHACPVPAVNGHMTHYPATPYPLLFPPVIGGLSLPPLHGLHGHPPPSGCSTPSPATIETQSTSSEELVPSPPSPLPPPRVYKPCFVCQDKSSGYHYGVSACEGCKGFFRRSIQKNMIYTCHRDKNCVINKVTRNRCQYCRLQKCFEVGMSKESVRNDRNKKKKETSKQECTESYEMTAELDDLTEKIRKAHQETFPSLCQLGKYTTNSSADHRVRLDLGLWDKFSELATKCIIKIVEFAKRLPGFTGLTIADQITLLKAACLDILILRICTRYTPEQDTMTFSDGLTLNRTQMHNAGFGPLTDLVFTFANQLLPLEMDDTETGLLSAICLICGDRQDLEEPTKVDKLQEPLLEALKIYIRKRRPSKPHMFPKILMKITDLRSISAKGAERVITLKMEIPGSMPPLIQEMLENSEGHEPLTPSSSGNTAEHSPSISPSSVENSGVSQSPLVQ
Sequence of human RAR-related Orphan Receptor gamma (RORg), RORC (gene 6097) (P51449 whole entry, looked up, the tested form may be a part): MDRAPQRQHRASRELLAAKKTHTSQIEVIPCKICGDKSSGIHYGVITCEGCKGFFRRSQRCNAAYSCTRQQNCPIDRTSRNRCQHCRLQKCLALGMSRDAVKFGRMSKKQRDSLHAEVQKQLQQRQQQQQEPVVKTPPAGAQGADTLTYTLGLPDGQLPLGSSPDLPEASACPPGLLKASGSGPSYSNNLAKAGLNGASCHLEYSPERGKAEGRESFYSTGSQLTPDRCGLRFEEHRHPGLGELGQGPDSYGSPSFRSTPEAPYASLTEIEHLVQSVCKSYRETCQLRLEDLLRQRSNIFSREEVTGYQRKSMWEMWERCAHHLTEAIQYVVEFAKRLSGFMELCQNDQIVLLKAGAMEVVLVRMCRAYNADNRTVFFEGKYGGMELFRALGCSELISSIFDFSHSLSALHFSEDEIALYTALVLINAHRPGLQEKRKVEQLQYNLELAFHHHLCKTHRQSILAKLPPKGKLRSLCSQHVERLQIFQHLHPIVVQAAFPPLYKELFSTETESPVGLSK
Sequence of human RAR-related Orphan Receptor beta (RORb), RORB (gene 6096) (Q92753 whole entry, looked up, the tested form may be a part): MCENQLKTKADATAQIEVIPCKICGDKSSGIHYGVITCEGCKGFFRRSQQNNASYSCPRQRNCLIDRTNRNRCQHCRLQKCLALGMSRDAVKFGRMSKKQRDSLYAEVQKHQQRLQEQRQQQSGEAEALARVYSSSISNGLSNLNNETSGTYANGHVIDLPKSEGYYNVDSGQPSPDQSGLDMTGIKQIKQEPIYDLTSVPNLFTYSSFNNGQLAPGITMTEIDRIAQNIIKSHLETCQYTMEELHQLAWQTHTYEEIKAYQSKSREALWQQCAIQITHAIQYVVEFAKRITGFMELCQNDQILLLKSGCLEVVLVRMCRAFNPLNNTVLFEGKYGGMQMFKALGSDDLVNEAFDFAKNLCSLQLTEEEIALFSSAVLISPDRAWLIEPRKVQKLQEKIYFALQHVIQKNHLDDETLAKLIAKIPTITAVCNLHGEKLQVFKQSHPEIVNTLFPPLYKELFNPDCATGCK

CCc1nc(N)nc(N)c1-c1ccc(Cl)cc1
inactive: [1] | [2] | [3] | [4] | [5]

Nc1nc(=S)c2[nH]cnc2[nH]1
not listed: [1] | [5]
inactive: all other assays above

CC(C)NCC(O)c1ccc(O)c(O)c1 (configuration not stated)
inactive: [1] | [2] | [3] | [10]

CCOCCOCCO
inactive: [2] | [3] | [4]

O=NO
inactive: [2] | [6] | [3] | [5] | [9]

Nc1nc(Cl)nc2c1ncn2[C@H]1C[C@H](O)[C@@H](CO)O1
active: [3] 0.147 µM
inactive: [1] | [2] | [5]

O=C1OC(c2ccc(O)cc2)(c2ccc(O)cc2)c2ccccc21
active: [3] 15 µM | [5] 0.604 µM
inactive: [2] | [7] | [8]

CC(=O)[C@@]1(O)CC[C@H]2[C@@H]3CCC4=CC(=O)CC[C@]4(C)[C@H]3CC[C@@]21C
inactive: [1] | [2] | [3] | [5] | [10]

OCC(O)CO
inactive: [2] | [3]

COC(=O)CCCC(=O)OC
inactive: [1] | [2] | [3] | [9]

CC(C)COC(=O)CCCCC(=O)OCC(C)C
not listed: [1] | [9]
inactive: all other assays above

O=C(O)c1[nH]n(-c2ccc(S(=O)(=O)O)cc2)c(=O)c1N=Nc1ccc(S(=O)(=O)O)cc1
inactive: [1] | [2] | [3] | [9]

O=C(O)CN(CC(=O)O)CC(=O)O
inactive: [1] | [2] | [3] | [8] | [10]

Cc1cc(Cc2ccc(N)c(C)c2)ccc1N
inactive: [2] | [7] | [3] | [5] | [10]

CC(C)c1cccc(C(C)C)c1NC(=O)NS(=O)(=O)c1cc(C(C)(C)O)co1
active: [5] 9.03 µM
not listed: [1] | [4] | [7]
inactive: all other assays above

Cc1ccc(-c2cc(C(F)(F)F)nn2-c2ccc(S(N)(=O)=O)cc2)cc1
inactive: [6] | [7] | [4] | [5] | [8]
active: [2] 36.8 µM | [3] 20 µM

O=C(O)CC(O)(CC(=O)O)C(=O)O
inactive: [2] | [3]

CN(C)CCCN1c2ccccc2Sc2ccc(Cl)cc21
active: [3] 25 µM
inactive: [1] | [5]

CCCCC(CC)COP(=O)(OCC(CC)CCCC)OCC(CC)CCCC (configuration not stated)
inactive: [1] | [2] | [9]
active: [3] 20.6 µM | [5] 0.227 µM

O=C1NC(=O)C(c2ccccc2)(c2ccccc2)N1
inactive: [2] | [3] | [4] | [5]

Oc1ccccc1O
active: [3] 10.1 µM
not listed: [1] | [5]
inactive: all other assays above

C/C=C/c1ccc(OC)cc1
inactive: [1] | [2] | [3] | [5]

Cc1cc(SC2=C(O)C[C@@](CCc3ccc(N)cc3)(C(C)C)OC2=O)c(C(C)(C)C)cc1CO
active: [5] 1.65 µM
inactive: [1] | [2] | [3] | [9] | [10]

COc1ccc(OC(F)(F)F)cc1CN[C@H]1CCCN[C@H]1c1ccccc1
active: [3] 28.2 µM | [5] 2.95 µM
inactive: [1] | [2]

O=[Si]=O
not listed: [1] | [10]
inactive: all other assays above

Oc1ccc(O)cc1
active: [3] 20 µM
not listed: [1] | [5] | [10]
inactive: all other assays above

CCc1cc(C2=C(C(=O)O)N(c3ccccc3C(F)(F)F)S(=O)(=O)c3ccccc32)cc2c1OCO2
active: [3] 16.6 µM | [5] 1.42 µM
inactive: [1] | [2] | [10]

CC(COCC(C)OC(=O)c1ccccc1)OC(=O)c1ccccc1 (configuration not stated)
not listed: [1] | [6] | [9]
inactive: all other assays above

Cc1ccc(C(C)(C)C)c(O)c1
active: [2] 31.1 µM | [5] 47.2 µM
inactive: [3] | [4]

N[C@@H](Cc1c[nH]c2ccccc12)C(=O)O
not listed: [1] | [4] | [6]
inactive: all other assays above

CC(C)OC(=O)C(C)(C)Oc1ccc(C(=O)c2ccc(Cl)cc2)cc1
active: [3] 15.8 µM | [5] 5.53 µM
inactive: [1] | [2] | [10]

CCCC(=O)O
inactive: [8]

Cn1cnc2c1c(=O)[nH]c(=O)n2C
inactive: [8]
